Source: PubChem BioAssay (National Center for Advancing Translational Sciences (NCATS))
DRD3 agonist: agonists of human D3 dopamine receptor. P35462. D3R DiscoveRx beta-arrestin cells, luminescence, 90 min. max activation, %. 410,000 compounds, 0.58% hits. AID 652048; in the data active = max activation above about 30%; also: 0% is about no effect
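Agonist mode: compounds and dopamine controls were applied to plated cells for 90 min at 37 degrees C after an overnight attachment at 1500 cells/well. Luminescent read-out followed 30 - 60 minutes at room temperature with DiscoveRx detection reagent.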
ERG Ets-DNA blk: blocks human ERG Ets domain binding to DNA | P11308 | fluorescence polarization, His-ERG Ets domain / labelled DNA | Potency, µM (top dose mostly 76.9 µM), inactives show top-dose FP activity, negative = inhibition, usual class: inhibitors | 370,000 compounds, 0.028% hits | AID 624246; active = well fitted inhibition curve with a large enough effect in the polarisation, with a control signal flat; inconclusive = small, poorly fitted or top-dose-only effect, or effect the other way, or a change in a side signal; inactive = no such curve, though single readings can be large or run the other way; the % refers to the polarisation;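 also: polarization taken with two DNA probes labelled with fluorescein and Texas red; potency is read from the fitted curve at half-maximal effect; % of control where 0% means no effect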
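His-tagged ERG Ets domain (1 uM in the protein solution; 300mM KCl, 50mM Tris-HCl, 1mM EDTA, 1mM DTT, pH 7.5) received compound, then a probe mix of 5 nM fluorescein-DNA and 100nM Texas-615-DNA. Fluorescence polarization was read for both dyes.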
D1 potentiator: enhances dopamine response at the human D1 receptor | P21728 | HEK293 TREx D1 cells, calcium flux, dopamine EC20 potentiation | potentiation, % at 10 µM | 360,000 compounds, 0.036% hits; in the data active = potentiation above about 30%; also: 0% is about no effect
Target sequence (P21728 whole entry, looked up): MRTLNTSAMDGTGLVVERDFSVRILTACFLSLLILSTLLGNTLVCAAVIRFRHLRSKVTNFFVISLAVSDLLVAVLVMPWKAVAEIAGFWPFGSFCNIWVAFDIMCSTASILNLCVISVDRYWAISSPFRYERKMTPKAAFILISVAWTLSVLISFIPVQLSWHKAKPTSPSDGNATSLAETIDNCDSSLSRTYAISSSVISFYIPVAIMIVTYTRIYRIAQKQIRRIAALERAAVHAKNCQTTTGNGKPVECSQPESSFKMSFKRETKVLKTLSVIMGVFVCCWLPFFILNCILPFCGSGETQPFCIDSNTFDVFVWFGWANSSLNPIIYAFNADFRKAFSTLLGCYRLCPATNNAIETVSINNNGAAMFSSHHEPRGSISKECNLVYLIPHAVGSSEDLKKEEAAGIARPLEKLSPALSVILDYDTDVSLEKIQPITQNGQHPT
D3 antag: antagonists of human D3 dopamine receptor; P35462; D3R cells, DiscoveRx beta-arrestin luminescence, antagonist mode; stronger effect = lower value; max response, negative = inhibition, %; 360,000 compounds, 2.5% hits; AID 652054; in the data active = max response below about -50%; inconclusive = no clear call, values can overlap the other calls; also: % is scaled to controls: 0 for no effect and ±100 for the full control effect
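Cells plated overnight at 1500 cells/well, then exposed to library compounds with dopamine controls for 90 minutes at 37 degrees C. DiscoveRx reagent added for 30–60 minutes at room temperature; luminescence read, quantitative HTS format.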
D1 antagonist: blocks dopamine activation of the human D1 receptor | AID 504652 | 360,000 compounds, 3.2% hits | HEK293 TREx D1 cells, calcium flux, dopamine EC80; stronger effect = lower value | activity change, negative = inhibition, % at 10 µM | P21728; in the data active = activity change below about -30%; also: % is scaled to controls: 0 for no effect and ±100 for the full control effect
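Tetracycline-induced HEK293 Trex D1 cells, force-coupled to calcium, dye-loaded; compounds added and read 180 s, then EC80 dopamine added and calcium flux tracked kinetically another 180 s.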
D1 ag: activates the human D1 dopamine receptor | HEK293 T-REx D1 cells, calcium flux, agonist mode | activation, % at 2 µM | AID 504660 | P21728 | 360,000 compounds, 1% hits; in the data active = activation above about 30%; also: 0% is about no effect
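Tetracycline-induced HEK293 TREx D1 cells, force-coupled to calcium signalling, were dye-loaded with a no-wash calcium kit. Compound was pin-added after a 10 s baseline. Fluorescence was read kinetically at 1 cycle/s for 180 s, with calcium rises flagged as agonism.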
Starred values were filed as active, the others as inactive; ? = inconclusive; . = no result shown; ! = a repeat was not active; [ ] = dose if it differs, or a comment. Only some compounds are listed: those with a hit (about 6.1% of all), similar ones and a draw of the others.

SMILES | DRD3 agonist | ERG Ets-DNA blk | D1 potentiator | D3 antag | D1 antagonist | D1 ag
CCOC(=O)C1CCCN(CCCc2ccccc2)C1 (stereo unspecified) | -16 | -2% | -4 | -65* | -22 | 4
COc1cc(C(=O)NC(=S)Nc2nccs2)cc(OC)c1OC | 6 | 17% | 5 | 17 | 1 | 2
CN(C)CCCN1C(=O)C(=O)/C(=C(/O)c2ccc(OCc3ccccc3)cc2)C1c1cccnc1 (stereo unspecified) | . | . | -4 | . | 14 | 4
O=C(Nc1cccc(F)c1)c1sc(Cl)nc1-c1ccccc1 | 1 | 7% | 0 | 3 | -36* | 4
Cc1ccc(CNC(=O)CN2N=C(c3ccc(C)cc3)CCC2=O)cc1 | -9 | -4% | 0 | . | -9 | -3
O=C(Nc1ccc(C(=O)N2CCCCC2)cc1)c1ccc(Br)cc1 | -4 | -1% | -4 | -8 | -31* | 4
CN1CCN(C(=O)CCN2C(=O)/C(=C\c3ccc(F)cc3)SC2=S)CC1 | -4 | 51% | . | -7 | . | .
COc1cc2cncc(Cc3ccc(Cl)cc3)c2cc1OC | 3 | 6% | 0 | -10 | -45* | 5
CCN(C(=O)c1cnc(N2CCOCC2)c2ccccc12)c1cc(C)ccc1C | 0 | 1% | -2 | . | -43* | 2
CC(=O)NCCC(=O)N(Cc1ccccc1)c1nc2c(C)cccc2s1 | 0 | -10% | -2 | -14 | 3 | 4
C[C@@H]1CN([C@H](C)CO)C(=O)c2cc(NC(=O)Cc3cn(C)c4ccccc34)ccc2O[C@H]1CN(C)S(=O)(=O)c1ccc(F)cc1 | -3 | 5% | . | -17 | . | .
COc1ccc(C)cc1NC(=S)NNC(=O)c1ccccc1Cl | -1 | 3% | -1 | 35 | 0 | -1
CCC(C)NC(=O)Nc1ccc(F)c(Cl)c1 (stereo unspecified) | 2 | 0% | -5 | 6 | -22 | 15
CCCCCCN(CCCCCC)C(=O)Cc1c(-c2ccc(F)cc2)[nH]c2ccccc12 | 17 | -8% | -7 | 42 | -61* | -1
CC(OC(=O)CSc1ccc([N+](=O)[O-])cc1)C(=O)NCc1ccccc1 (stereo unspecified) | -8 | 10% | -15 | 1 | -55* | 19
CC1=NN(C(N)=S)C(=O)C1N=Nc1ccccc1O (stereo unspecified) | 0 | -7% | -3 | 2 | 10 | 11
CCCOc1ccc(C(=O)NNC(=S)NC(=O)c2ccccc2[N+](=O)[O-])cc1 | 5 | -4% | -14 | 6 | -18 | 1
Cc1ccc(/C=C/C(=O)OCC(=O)Nc2ccccc2Sc2ccccc2)cc1 | -11 | -7% | -3 | -3 | -11 | 32*
O=[N+]([O-])c1c(NCCCO)cc(Sc2ccc(Cl)cc2)c2nonc12 | -65 | -5% | -4 | -113* | -40* | 2
C/C(=C\c1ccccc1)CN1CCN(Cc2ccc(C)o2)C(CCO)C1 (stereo unspecified) | -19 | 6% | -4 | -80* | 0 | 2
COCCNC(=S)Nc1ccccc1Cc1ccccc1 | 4 | -7% | -2 | -4 | -4 | 2
COc1ccc2[nH]c3c(c2c1)CCN1C(=O)C(CC(=O)NCCCn2ccnc2)C[C@H](C(=O)N(C(C)C)C(C)C)[C@@]31C (stereo partly specified) | 51* | -3% | . | 5 | . | .
Cc1ccc2c(c1)N(CC(=O)O)C(=O)CO2 | -7 | -5% | -5 | 24 | -30* | 2
CCN(CC)CCNC(=O)C1c2ccccc2C(=O)N(CCOC)C1c1ccc(F)cc1 (stereo unspecified) | -8 | 7% | 4 | -62* | 14 | 0
N#CCc1c(C#N)c(N)nc(N2CCN(C=O)CC2)c1C#N | -1 | 11% | -2 | -3 | 8 | 0
SMILES | DRD3 agonist | ERG Ets-DNA blk | D1 potentiator | D3 antag | D1 antagonist | D1 ag
Cc1ccccc1NC(=O)CC1SC(=O)N(c2ccccc2)C1=O (stereo unspecified) | 1 | 5% | -9 | -92* | -3 | 1
CCOC(=O)C1(CCOc2ccccc2)CCN(Cc2ccncc2)CC1 | -8 | 1% | 8 | -11 | 0 | 5
COc1ccc(N2CCN(C(c3ccccc3F)c3sc4nc(-c5ccco5)nn4c3O)CC2)cc1 (stereo unspecified) | -5 | -2% | -2 | . | . | 1
CCOC(=O)C(c1nc2ccccc2[nH]1)n1c(-c2ccccn2)nc2ccccc21 (stereo unspecified) | 7 | . | . | 3 | . | .
C=CCn1c(SCC(=O)NC2CCCCC2)nnc1-c1sc(N)nc1C | -1 | 3% | -3 | -51* | 4 | 3
Cc1cc(C(=O)N2CCCC(C(=O)c3cc(F)ccc3F)C2)c(C)o1 (stereo unspecified) | 1 | -5% | -2 | -56* | -17 | -1
CCOc1ccc2nc(N3CCC(C(=O)Nc4c(C)cccc4C)CC3)sc2c1 | 4 | 0% | -2 | . | -56* | -1
Cc1ccc(C)c(N2CCN(CCCNC(=O)CCn3c(=O)c4cccn4c4cccnc43)CC2)c1 | -8 | -1% | -7 | ? | -21 | 0
Oc1c(C(c2ccc(F)cc2)N2CCOCC2)sc2nc(-c3ccco3)nn12 (stereo unspecified) | 2 | 9% | -2 | . | . | -1
COc1ccc(S(=O)(=O)N2CCCCC2)cc1NC(=O)c1[nH]c(C)c(C(C)=O)c1C | -20 | -14% | . | -1 | . | .
Cc1cccc(NS(=O)(=O)c2ccc(C(=O)NCC(c3ccccc3)N(C)C)cc2)c1C (stereo unspecified) | -20 | -4% | -2 | -25 | 1 | 48*
CCCOc1cccc(C(=O)Nc2cccc(-c3nc4ncccc4o3)c2C)c1 | 5 | 7% | -1 | . | -10 | 0
COc1ccc(C(=O)/C(C#N)=N/Nc2ccccc2[N+](=O)[O-])cc1 | -11 | 7% | -8 | ? | -17 | 12
Cc1[nH]c(=O)c(C#N)c(C)c1Cc1ccc(Cl)cc1Cl | 0 | -6% | 6 | 5 | -62* | 0
CNCC(O)c1ccc(OC(=O)C(C)(C)C)c(OC(=O)C(C)(C)C)c1 (stereo unspecified) | 40*! | -10% | -5 | -4 | 25 | 3
Cc1ccc(C(=O)O/N=C/c2c(Cl)n(C)c3ccccc23)cc1 | -1 | -1% | 3 | 0 | -3 | 1
Cc1ccc(OCc2cc(C(=O)NCc3ccc(OC(F)(F)F)cc3)no2)cn1 | 8 | -22% | 2 | 2 | -27 | 52*
Cc1ccc(NS(=O)(=O)c2ccc3c(c2)OCCCO3)cc1S(=O)(=O)N1CCOCC1 | 2 | -8% | -8 | 28 | -35* | 2
N#C/C(=C/c1ccc(O)cc1)C(=O)NCc1ccc(Cl)cc1 | -2 | 1% | -5 | -22 | 5 | 34*
ClCC(CNCc1ccccc1)c1ccccc1 (stereo unspecified) | -29 | -5% | . | -55* | . | .
N=C(N)SCC1=CCS(=O)(=O)C1 | -3 | 14% | 0 | -3 | 6 | 2
